Experimental findings from PubChem BioAssay (Tox21) are described below.

“And” between values parts separate entries of the source, which are not always exact repeats. Equal entries are not always repeated. A number with no mark means an inactive call. Inconclusive results are not listed. The source made the active and inactive calls. Unless noted, the call rests on the fitted dose curve; in most records, active means well fitted curve in the direction sought with a large enough effect in the repeat runs; inconclusive means weak or mixed curves; inactive means no such curve, though single readings can be large; an effect the other way counts as inactive or inconclusive.

Assay [1] in a line: qHTS assay to identify small molecule agonists of the hypoxia (HIF-1) signaling pathway - cell viability counter screen (AID 1224844; calls by dose curve; further: nearly all actives have a fitted effect of over 50% in size). The essentials:
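HRE-bla ME-180; 0.5% dFBS; cpd 17 h, 37C, 5% CO2; CellTiter-Glo lum., 30 min RT, post-FRET read, same wells.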

Assay [2] can be described thus: qHTS assay to identify small molecule agonists of H2AX (AID 1224845; active means well fitted activation curve with a large enough effect in the signal ratio in the repeat runs, not every such curve was filed as active; the % refers to the signal ratio). The essentials:
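Wild-type CHO-K1 cells plated overnight, then exposed 3 hr at 37C to compounds at 15 concentrations (0.76% DMSO). Lysed, then HTRF anti-pH2AX(S139)-cryptate/anti-H2AX-d2 detection after 24 hr at room temperature; emissions 665 and 620 nm.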

Assay [3] is described as follows: qHTS assay to identify small molecule agonists of the hypoxia (HIF-1) signaling pathway (AID 1224846; active means well fitted activation curve with a large enough effect in the signal ratio in the repeat runs, not every such curve was filed as active; the % refers to the signal ratio). The essentials:
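Reporter induction in HRE-bla ME-180 cells is taken as agonism: cells sit 5 hrs after plating, receive compounds or DMSO only, incubate 17 hrs at 37C under 5% CO2, and are loaded with CCF4-AM for beta-lactamase FRET measurement.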

Assay [4] in a line: qHTS assay to identify small molecule agonists of H2AX - cell viability counter screen (AID 1224847; calls by dose curve; further: top concentration of the series differs between compounds; nearly all actives have a fitted effect of over 30% in size). The method in brief: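 After overnight plating of 1000 CHO-K1 cells per well, a 15-concentration compound series was applied for 3 hr at 37C. Luminescence from CellTiter-Glo, read following 30 min at room temperature, reflected cell viability.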
Assay [5] is described as follows: qHTS RealTime-Glo MT Cell Viability Assay in HEK293 cells - 32 hour (AID 1224868). Further: nearly all actives have a fitted effect of over 50% in size. Further: potency means the concentration at half of the fitted maximal effect. On activity change, negative = cytotoxic: top concentration of the series differs between compounds. The method in brief: (§1)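 Viability tracked continuously by luminescence as live cells reduce a prosubstrate for NanoLuc; HEK293 cells preincubated 5 h, compound-treated at 37 C, and read at 0, 8, 16, 24, 32 and 40 h.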
Assay [6] is described as follows: A CellTox Green Cytotoxicity Assay to monitor cytotoxicity in HEK293 cells - 0 hour (AID 1224869). Further: nearly all actives have a fitted effect of over 50% in size. The method in brief: (§2)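 Tox21 screen in HEK293: membrane-impermeant cyanine dye fluoresces on binding dead-cell DNA; compound pinned 5 h post-seeding, plates held at 37 C, signal read repeatedly through 40 h.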
Assay [7] in a line: qHTS RealTime-Glo MT Cell Viability Assay in HepG2 cells - 40 hour (AID 1224870). Further: nearly all actives have a fitted effect of over 50% in size. The essentials: (§3)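 HepG2 cells mixed with RealTime-Glo MT reagents (NanoLuc plus cell-permeant prosubstrate) were seeded at 600 cells/well, incubated 5 h at 37 C/5% CO2, then pinned with compounds in DMSO; nonlytic luminescence tracked viability during 40 h treatment.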
A short description of assay [8]: qHTS RealTime-Glo MT Cell Viability Assay in HEK293 cells - 16 hour (AID 1224872). The method in brief:
as §1

Assay [9] is described as follows: qHTS RealTime-Glo MT Cell Viability Assay in HepG2 cells - 8 hour (AID 1224873). Further: nearly all actives have a fitted effect of over 55% in size. The essentials:
as §3

Assay [10] can be described thus: qHTS RealTime-Glo MT Cell Viability Assay in HEK293 cells - 40 hour (AID 1224874). Further: nearly all actives have a fitted effect of over 50% in size. Further: potency means the concentration at half of the fitted maximal effect. To be noted: RealTime-Glo luminescence; max response: stronger effect = lower value. The essentials:
(§4)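 HEK293 + NanoLuc + prosubstrate, 600 cells/well; 5 h, 37 C/5% CO2; compound 23 nL in DMSO by pintool; 37 C; luminescence read at 0, 8, 16, 24, 32 and 40 h time points.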

The nature of assay [11]: A CellTox Green Cytotoxicity Assay to monitor cytotoxicity in HEK293 cells - 24 hour (AID 1224875). Further: nearly all actives have a fitted effect of over 45% in size. The method in brief: as §2
Assay [12] can be described thus: A CellTox Green Cytotoxicity Assay to monitor cytotoxicity in HepG2 cells - 16 hour (AID 1224876). Further: nearly all actives have a fitted effect of over 45% in size. The method in brief: (§5)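 Measurements at 0, 8, 16, 24, 32 and 40 h of treatment captured CellTox Green fluorescence in HepG2 cells that had been co-plated with reagent and preincubated 5 h at 37 C/5% CO2.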
Assay [13] can be described thus: qHTS RealTime-Glo MT Cell Viability Assay in HepG2 cells - 32 hour (AID 1224877). Further: nearly all actives have a fitted effect of over 55% in size. The method in brief:
(§6)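 Viability was tracked continuously by NanoLuc luminescence from prosubstrate reduced by living HepG2 cells, at successive time points over 40 h of compound exposure. Cells with reagent were preincubated 5 h at 37 °C before compound addition.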

Assay [14] can be described thus: A CellTox Green Cytotoxicity Assay to monitor cytotoxicity in HepG2 cells - 24 hour (AID 1224878). Further: nearly all actives have a fitted effect of over 45% in size. The essentials: as §5
The nature of assay [15]: A CellTox Green Cytotoxicity Assay to monitor cytotoxicity in HepG2 cells - 40 hour (AID 1224879). Further: nearly all actives have a fitted effect of over 40% in size. The method in brief:
as §5

Assay [16] is described as follows: qHTS RealTime-Glo MT Cell Viability Assay in HEK293 cells - 0 hour (AID 1224880). Further: top concentration of the series differs between compounds; nearly all actives have a fitted effect of over 45% in size. The essentials: as §4
The nature of assay [17]: qHTS RealTime-Glo MT Cell Viability Assay in HepG2 cells - 24 hour (AID 1224867). Further: nearly all actives have a fitted effect of over 50% in size. The method in brief:
as §6

Assay [18] can be described thus: A CellTox Green Cytotoxicity Assay to monitor cytotoxicity in HEK293 cells - 40 hour (AID 1224871). Further: nearly all actives have a fitted effect of over 45% in size. The essentials:
as §2

Assay [19] is described as follows: qHTS assay to identify small molecule antagonists of the estrogen related receptor (ERR) signaling pathway from Tox21 library (AID 1224848). Further: nearly all actives have a fitted effect of over 50% in size. The method in brief:
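First, 2,000 ERR cells per well were plated and held 6 h at 37 C/5% CO2. Next, compounds in DMSO were pinned in and left 18 h at 37 C. Finally, ONE-Glo was added and luminescence read after 30 min at room temperature.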

The nature of assay [20]: qHTS assay to identify small molecule agonists of the estrogen related receptor (ERR) signaling pathway from Tox21 library (AID 1224849; calls by dose curve; further: nearly all actives have a fitted effect of over 15% in size). The conditions noted are these: ERR reporter cell line, ONE-Glo luciferase, 18 h. The essentials:
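Tox21 compounds tested for ERR agonism in an NTP reporter cell line: 18 h treatment at 37 C, then ONE-Glo luminescence.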
On the % scale 0 is the no-effect control and ±100 the full control effect.

As to `CCOP(=O)(O)C(N)=O`, the Potency entry in [1], in assay [2], in assay [4], in assay [5], in assay [6] and in [7] was “inactive” throughout. Also, the Potency entry in assay [8], in [9], in assay [11], in assay [12], in assay [13] and in assay [14] was “inactive” in each case. Moreover, in assay [15], the Potency result was “inactive”. For the same molecule, the result in assay [3] and in assay [16] was inactive. Further, in assay [10], the max response was 20.4%.
On to `CCCCCCCCCCCCN=C(N)N`, for which the activity change, negative = cytotoxicity in assay [1] is -8.49% [at 2.72 µM]; in assay [4], -0.757% [at 5.43 µM]; in assay [17], -4.51% [at 2.72 µM]; in assay [16] it was 2.39% [at 2.72 µM]. Besides, the activation (H2AX phosphorylation) in assay [2] is -1.39% [at 5.45 µM]. The activation in [3] is 0.622% [at 2.67 µM]. Moreover, the Potency in [5] is 1.2 µM (active); in assay [10], 1.07 µM (active). In addition, the figures for the cytotoxicity in assay [6] and in assay [14] were 9.65% [at 2.72 µM] and -6.79% [at 2.72 µM], respectively. Besides, the figures for the activity change, negative = cytotoxic in assay [7] and in assay [13] were 1.81% [at 2.72 µM] and -5.5% [at 2.72 µM], respectively. The values for the cytotoxicity increase in assay [18], in [12] and in assay [15] were 10.9% [at 2.72 µM], -5.75% [at 2.72 µM] and -4.41% [at 2.72 µM], respectively. Moreover, the viability change, negative = cytotoxic in assay [9] was -3.99% [at 2.72 µM].
As to `C[C@]12CC[C@H]3[C@@H](CCC4=CC(=O)CC[C@@H]43)[C@@H]1CC[C@@H]2OC(=O)CCc1ccccc1`, the Potency entry in assay [1], in assay [2], in assay [19], in assay [17], in [5] and in assay [6] was “inactive” in each case. Also, the Potency entry in [7], in assay [8], in assay [9], in [11], in assay [12] and in assay [13] was “inactive” in each case. The Potency result in [14] is “inactive”. The call in [3] and in assay [16] was inactive. In addition, the activity change, positive = activation in assay [20] (at 42.5 µM (top of the series)) is 10.2%. The max response in assay [10] is 0.945%.
Regarding `COc1cc(CC#N)cc(OC)c1OC`, the Potency entry in assay [1], in assay [2], in assay [4], in assay [17], in assay [5] and in assay [6] was “inactive” in each case. Besides, the Potency entry in [7], in assay [8], in [9], in [11], in [12] and in assay [13] was “inactive” in each case. Also, the Potency result in assay [14] and in assay [15] was “inactive” throughout. In addition, the outcome in assay [3] and in [16] was inactive. For the same molecule, the max response in assay [10] is 0.767%.
On to `CCc1cnc(C2=NC(C)(C(C)C)C(=O)N2)c(C(=O)O)c1` (stereo not drawn), for which the Potency entry in assay [1], in [2], in assay [4], in assay [17], in assay [5] and in assay [6] was “inactive” in each case. The Potency entry in assay [7], in assay [8], in assay [9], in assay [11], in assay [12] and in [13] was “inactive” in each case. In addition, the Potency entry in assay [14] and in assay [15] was “inactive” throughout. Further, the result in assay [3] and in assay [16] was inactive. Also, in [10], the max response is 1.73% and 22.4%.
Turning to `CC(C)c1ccc(OP(=O)(Oc2ccc(C(C)C)cc2)Oc2ccc(C(C)C)cc2)cc1`, the Potency result in assay [1], in assay [2], in assay [4], in assay [17], in [6] and in assay [7] was “inactive” throughout. For the same molecule, the Potency entry in assay [18], in assay [8], in assay [9], in assay [12], in [13] and in assay [14] was “inactive” throughout. Besides, the Potency result in assay [15] was “inactive”. The result in assay [3] and in assay [16] was inactive. In addition, in assay [10], the max response is -29.6%.
Consider `C=CC(C)(CCC=C(C)C)OC(=O)c1ccccc1N` (stereo not drawn), for which the Potency entry in [1], in assay [2], in assay [4], in assay [17], in assay [5] and in [6] was “inactive” throughout. For the same molecule, the Potency entry in assay [7], in assay [8], in assay [9], in [11], in assay [12] and in [13] was “inactive” each time. In assay [14], the Potency result is “inactive”. Moreover, the call in [3] and in assay [16] was inactive. In addition, in assay [10], the max response is -1.39%.
`CCOP(=S)(OCC)Oc1ccc(S(C)=O)cc1` (stereo not drawn): the Potency result in [1], in assay [2], in assay [19], in assay [5], in assay [6] and in [7] was “inactive” throughout. The Potency entry in assay [18], in [8], in [9], in assay [11], in assay [12] and in assay [13] was “inactive” in each case. Moreover, the Potency result in assay [14] and in [15] was “inactive” each time. Besides, the molecule was called inactive in assay [3] and in assay [16]. In addition, the activity change, positive = activation in assay [20] (at 92.4 µM (top of the series)) is -5.68%. Also, in [10], the max response is 6.56%.
